Assay outcomes from PubChem BioAssay.
Tau FP inhib: qHTS for Inhibitors of Tau Fibril Formation, Fluorescence Polarization; Microtubule-associated protein tau (Homo sapiens), P10636; K18 P301L tau heparin fibrillization, Alexa594 FP, 6 h; Potency, µM (highest dose often 57.7 µM), actives largely listed as inhibitors; actives 0.39% (n = 280,000); also: nearly all actives have a fitted effect of over 55% in size
Target sequence (P10636 561-689 P618L limits assumed): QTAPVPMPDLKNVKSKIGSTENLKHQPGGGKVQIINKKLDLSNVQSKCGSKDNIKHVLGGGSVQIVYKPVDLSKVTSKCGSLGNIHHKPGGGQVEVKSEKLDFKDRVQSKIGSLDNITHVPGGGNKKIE
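FP of Alexa 594-tau after heparin (20 uM) induction. Substrate: human K18 P301L, 15 uM unlabeled, 0.24 uM labeled. Buffer 100 mM sodium acetate pH 7. 6 hr, 37 C.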
PNC assembly inh: High Content Assay for Compounds that inhibit the Assembly of the Perinucleolar Compartment; PC3M PTB-GFP, PNC prevalence imaging, 16 h; stronger effect = lower value; activity change (PNC), negative = inhibition, % at 10 µM; actives 3.1% (n = 140,000); AID 2417, 2010;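 active = readout at or below -70, meaning at least 70% loss of cells showing the perinucleolar compartment, a nuclear body marking cancer cells; inconclusive = readout between -30 and a set limit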
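Compounds are pinned in duplicate onto adhered PC3M cells stably expressing GFP-tagged PTB and incubated 16 h at 37 C. Cells are then fixed, nuclei stained with Hoechst, and PNC-positive cells counted.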
TRb SRC2 PPI: qHTS for Inhibitors of the Interaction of Thyroid Hormone Receptor and Steroid Receptor Coregulator 2; TRbeta-SRC2 peptide binding, fluorescence polarization; receptor liganded with 1 µM T3; Potency, µM (titrated, usually from 106 µM), actives largely listed as inhibitors; actives 0.065% (n = 280,000); AID 1469, 2008; also: nearly all actives have a fitted effect of over 50% in size
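Decrease in fluorescence polarization of 20 nM Texas Red SRC2 coactivator peptide flagged inhibition of its binding to 0.6 uM TRb LBD; 1 uM T3 included, incubation 5 hr, ex 555/em 632 nm.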
TR SRC2 fluor cs: Total Fluorescence Counterscreen for Inhibitors of the Interaction of Thyroid Hormone Receptor and Steroid Receptor Coregulator 2; actives 0.29% (n = 280,000); TRb/SRC2 Texas Red total fluorescence interference; AID 1479, 2009; Potency, µM (highest dose often 106 µM); active = well fitted curve in either direction with a large enough effect; inconclusive = small, poorly fitted or top-dose-only effect
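Human TRb ligand-binding domain at 0.6 uM with 20 nM Texas Red SRC2 peptide in Tris buffer containing 1 uM T3 and 5% DMSO, incubated with compound 5 h at ambient temperature. Total fluorescence (555/632 nm) calculated as parallel + 2 × perpendicular.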
Tau ThT inhib: qHTS for Inhibitors of Tau Fibril Formation, Thioflavin T Binding; actives 2.1% (n = 270,000); recombinant tau K18 P301L, heparin-induced fibrillization, ThT fluorescence; Microtubule-associated protein tau (Homo sapiens), P10636; AID 1460, 2008; Potency, µM (doses to about 57.4 µM), most hits filed as inhibitors; also: nearly all actives have a fitted effect of over 55% in size
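In this qHTS, human K18 P301L tau is incubated with compound and heparin for 6 hr at 37 C, and Thioflavin T fluorescence then reports fibril load.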
Tau fluor counter: Counterscreen qHTS for Inhibitors of Tau Fibril Formation, Fluorescence Polarization; tau K18 P301L (four-repeat tau fragment) Alexa594 fluorescence, heparin fibrillization; Potency, µM (highest dose often 57.7 µM); actives 0.93% (n = 280,000); AID 1463, 2008; also: nearly all actives have a fitted effect of over 55% in size
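Human K18 P301L tau (15 uM unlabeled plus 0.24 uM Alexa 594-labeled, final) in 100 mM sodium acetate pH 7 was mixed with compound and 20 uM heparin and incubated 6 hr at 37 C.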
Large screens that a line does not name were inactive; [ ] = another dose, or the depositor's remark. Most compounds without a hit are left out; they make up all but 4.6% or so of the library. Unless noted, calls follow the shape of the dose curve; as a rule, active = well fitted curve in the direction sought with a large enough effect; inconclusive = small, poorly fitted or top-dose-only effect, or another doubt; inactive = no such curve, though single readings can be large; an effect the other way counts as inactive or inconclusive.

CC[C@@]1(O)CC(O)c2c(cc3c(c2O)C(=O)c2c(O)ccc(O)c2C3=O)C1C(=O)OC (some centres undefined)	TR SRC2 fluor cs inconclusive, Tau ThT inhib 7.94µM (no result: PNC assembly inh)
N#Cc1ccc(N2CCNCC2)c(F)c1	none
C=C1CC[C@H](O)C/C1=C/C=C1\CCC[C@]2(C)[C@@H]([C@H](C)CCCC(C)C)CC[C@@H]12	Tau FP inhib inconclusive, Tau ThT inhib 22.4µM (no result: PNC assembly inh)
Cc1cc(C)cc(Oc2nc3ccccn3c(=O)c2/C=C(\C#N)c2nc3ccccc3s2)c1	Tau ThT inhib inconclusive (no result: PNC assembly inh)
NS(=O)(=O)c1ccc(N=Nc2c(O)[nH]c(=S)[nH]c2=O)cc1	Tau ThT inhib 5.62µM (no result: PNC assembly inh)
COc1cc(/C=N/NP(=S)(c2ccccc2)c2ccccc2)ccc1O	Tau ThT inhib inconclusive, Tau fluor counter 14.1µM[quencher]
COc1ccc(N=Nc2c(O)[nH]c(=S)[nH]c2=O)cc1	Tau ThT inhib 2.82µM (no result: PNC assembly inh)
C/C(=N/OC(=O)N(C)C)c1ncc(C(F)(F)F)cc1N1CCOCC1	PNC assembly inh -84.4
Cc1cc(NC(=O)c2cccn(Cc3ccccc3)c2=O)no1	none (no result: PNC assembly inh)
CC1=CC(=O)c2c(O)cccc2C1=O	Tau FP inhib 3.16µM, Tau ThT inhib 2.51µM, Tau fluor counter 2.24µM[quencher] (no result: PNC assembly inh)
COC(=O)C(O)(c1ccc(N(C)C(=O)COc2ccccc2)cc1)C(F)(F)F (centres undefined)	none
Cc1ccccc1-n1c(O)c(/C=C2/C(c3ccccc3)=Nc3ccccc32)c(=O)[nH]c1=O	PNC assembly inh inconclusive, TRb SRC2 PPI inconclusive, TR SRC2 fluor cs 31.6µM[quencher]
CC1(C)CN=C(Nc2ccc(F)c(F)c2)S1	none
CCOc1ccccc1N=C1SCCCN1C	none
CC[C@]1(O)CC(O[C@@H]2CC(N(C)C)C(O)C(C)O2)c2c(cc3c(c2O)C(=O)c2c(O)cccc2C3=O)C1C(=O)OC (some centres undefined)	Tau ThT inhib 8.91µM, Tau fluor counter inconclusive (no result: PNC assembly inh)
COc1cc(OC)nc(NC(=O)NS(=O)(=O)c2ncccc2C(F)(F)F)n1	none (no result: Tau FP inhib, PNC assembly inh, Tau ThT inhib, Tau fluor counter)
CN(C)[C@@H]1C(=O)C(C(N)=O)=C(O)[C@]2(O)C(=O)C3=C(O)c4c(O)cccc4[C@@](C)(O)[C@H]3[C@H](O)[C@@H]12	none (no result: Tau FP inhib, PNC assembly inh, Tau ThT inhib, Tau fluor counter)
CN1CC(C(=O)c2ccc(Cl)cc2)C(c2ccc(N(C)C)cc2)C1 (centres undefined)	none (no result: PNC assembly inh)
O=c1[nH]c(O)c(N=Nc2ccc(S(=O)(=O)N3CCOCC3)cc2)c(=O)[nH]1	Tau ThT inhib inconclusive (no result: PNC assembly inh)
COc1cccc(CN2CCCCC2c2cccnc2)c1 (centres undefined)	PNC assembly inh -83.4
CCOc1cccc(=NC2CCCCC2)c2c(C)n(C)c(C)c12	Tau ThT inhib 12.6µM (no result: PNC assembly inh)
COc1cc2c(cc1OC)[C@@H]1C(=O)c3ccc4c(c3OC1CO2)CC(C(C)C)O4 (some centres undefined)	Tau ThT inhib inconclusive (no result: PNC assembly inh)
O=c1[nH]c(=S)[nH]c(O)c1N=Nc1ccc(S(=O)(=O)N2CCOCC2)cc1	Tau ThT inhib inconclusive (no result: PNC assembly inh)
Cc1ccc(-n2c(O)c(/C=C3/C(c4ccccc4)=Nc4ccccc43)c(=O)[nH]c2=O)cc1	Tau FP inhib inconclusive, Tau ThT inhib 12.6µM, Tau fluor counter inconclusive
Oc1ccc(/C=N/NP(=S)(c2ccccc2)c2ccccc2)cc1	Tau FP inhib inconclusive, Tau ThT inhib inconclusive, Tau fluor counter 12.6µM[quencher]
CC12CN3CC(C)(CN(C1)C3c1cccs1)C2O (centres undefined)	PNC assembly inh -106.5
O=c1[nH]c(=S)[nH]c(O)c1N=Nc1ccc(OC(F)F)cc1	Tau ThT inhib 3.98µM (no result: PNC assembly inh)
COc1cccc(N=Nc2c(O)[nH]c(=S)[nH]c2=O)c1	Tau ThT inhib 7.08µM (no result: PNC assembly inh)
